Giardia FBPA inh – qHTS Assay for Inhibitors of Fructose-1,6-bisphosphate Aldolase from Giardia Lamblia; A8B2U2; purified Giardia FBPA; Potency, µM (top dose mostly 59.6 µM), for inactives: at the highest dose activity, negative = inhibition, hits mostly inhibitors; actives 0.71% (n = 290,000); AID 2451, 2010; note: potency is the fitted concentration of half-maximal effect; % is set by controls: 0 for no effect and ±100 for the full control effect; nearly all actives have a fitted effect of over 55% in size
Target sequence (A8B2U2 whole entry, looked up): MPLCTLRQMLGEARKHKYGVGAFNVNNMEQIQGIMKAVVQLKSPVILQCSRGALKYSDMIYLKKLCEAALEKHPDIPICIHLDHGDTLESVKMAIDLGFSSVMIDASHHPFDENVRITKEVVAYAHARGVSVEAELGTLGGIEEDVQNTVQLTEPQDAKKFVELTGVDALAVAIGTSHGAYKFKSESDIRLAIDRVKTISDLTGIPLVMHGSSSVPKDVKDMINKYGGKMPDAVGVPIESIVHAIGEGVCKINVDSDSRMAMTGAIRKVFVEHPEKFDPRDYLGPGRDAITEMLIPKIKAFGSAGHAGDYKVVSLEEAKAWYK
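Giardia FBPA (40 nM reagent) was preincubated 10 min at RT with compound (up to 57.5 uM final), then substrate plus GAPDH/TPI/NAD/arsenate coupling system with diaphorase/resazurin was added; resorufin fluorescence (525/598 nm) was read after 20 min.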
Vaccinia mCherry – qHTS for Stage-Specific Inhibitors of Vaccinia Orthopoxvirus: mCherry Reporter Primary qHTS; AID 720579, 2013; actives 0.63% (n = 310,000); Potency, µM (top dose mostly 36.5 µM), without a hit: at the top dose activity change, negative = inhibition, usual class: inhibitors; Vaccinia virus mCherry reporter infection, fluorescence; calls by dose curve; tested in A549 cells; note: potency is the fitted concentration of half-maximal effect; % is set by controls: 0 for no effect and ±100 for the full control effect; nearly all actives have a fitted effect of over 35% in size
HCMV inh – qHTS Assay for inhibitors of the human cytomegalovirus (HCMV) | HFF cells, HCMV-luciferase reporter, 72 h; active compounds read low | activity change, negative = inhibition, % at 57.5 µM | actives 4.5% (n = 410,000); in the data active = activity change below about -60%; inconclusive = no clear call, values can overlap the other calls; inactive = above about -39%; note: % is set by controls: 0 for no effect and ±100 for the full control effect
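Steps: HFFs plated, 16 h 37C; compounds added; HCMV-luciferase added to MOI 1 PFU/cell; 72 h 37C; OneGlo reagent, 5 min room temperature; luminescence read, normalized to controls.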
HCV inhibitor – qHTS Assay for Inhibitors of Hepatitis C Virus (HCV); Huh7.5.1 HCVcc-Cre infection, luciferase reporter, 44 h; Potency, µM (highest dose often 41.8 µM), for the others: at the highest dose activity change, negative = inhibition, usual class: inhibitors; actives 3.4% (n = 340,000); AID 651820, 2012; note: potency is the fitted concentration of half-maximal effect; % is set by controls: 0 for no effect and ±100 for the full control effect
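Luciferase read-out (15 sec integration) after a 15 min room-temperature substrate step quantifies HCVcc-Cre infection. Cells, 1,000 per well, had compound added 4 h post-plating, then virus at ~0.5 moi, and were cultured 44 h.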
FMDV inh – High Throughput Screening for Foot and Mouth Disease Virus Antivirals; FMDV antiviral cell-based qHTS; Potency, µM (doses to about 57.9 µM), for the others: at the top dose activity change, negative = inhibition, hits mostly inhibitors; actives 1.2% (n = 410,000); calls by dose curve; tested in HEK293T cells; note: read-out not given here; potency is the fitted concentration of half-maximal effect; % is set by controls: 0 for no effect and ±100 for the full control effect; nearly all actives have a fitted effect of over 45% in size
VACV Venus inh – qHTS for Stage-Specific Inhibitors of Vaccinia Orthopoxvirus: Venus Reporter Primary qHTS; Vaccinia virus Venus reporter expression, fluorescence; Potency, µM (top dose mostly 36.5 µM), for inactives: at the top dose activity change, negative = inhibition, hits mostly inhibitors; actives 0.46% (n = 330,000); AID 720580, 2013; calls by dose curve; tested in A549 cells; note: potency is the fitted concentration of half-maximal effect; % is set by controls: 0 for no effect and ±100 for the full control effect; nearly all actives have a fitted effect of over 30% in size
HCV confirm – qHTS Assay for Inhibitors of Hepatitis C Virus (HCV): Confirmation Assay for Cherry-picked Compounds | shares compounds with HCV inhibitor | HCVcc-Cre infectious virus cell assay, luciferase, inhibition | Potency, µM (top dose mostly 41.8 µM), without a hit: at the highest dose activity, negative = inhibition, usual class: inhibitors | actives 78% (n = 640) | AID 720575, 2013; note: potency is the fitted concentration of half-maximal effect; nearly all actives have a fitted effect of over 80% in size
HCV cytotox – qHTS Assay for Inhibitors of Hepatitis C Virus (HCV): Cytotoxicity Counterscreen for Cherry-picked Compounds. shares compounds with HCV inhibitor. HCV host cell line cytotoxicity counterscreen. Potency, µM (top dose mostly 41.8 µM), without a hit: at the highest dose activity change, negative = cytotoxicity, most hits filed as inhibitors. actives 22% (n = 640);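 note: potency is the fitted concentration of half-maximal effect; 44 h compound exposure; % is set by controls: 0 for no effect and ±100 for the full control effect; nearly all actives have a fitted effect of over 55% in size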
Active calls of the source: *; i = inactive; ? = inconclusive; / = no result shown; [ ] = remark or other dose. A selection: hits, their analogues and other compounds. The true share with any hit is near 7.5%. Unless noted, calls come from the whole dose curve; as a rule, active = well fitted curve in the direction sought with a large enough effect; inconclusive = small, poorly fitted or top-dose-only effect, or another doubt; inactive = no such curve, though single readings can be large; an effect the other way counts as inactive or inconclusive.

SMILES | Giardia FBPA inh | Vaccinia mCherry | HCMV inh | HCV inhibitor | FMDV inh | VACV Venus inh | HCV confirm | HCV cytotox
CCN(CC)S(=O)(=O)c1ccc(OC)c(NC(=O)CSc2cc(Cl)ccc2Cl)c1 | -2.9% | -9.1% | ? | ? | -3.1% | -18.5% | 22.3µM* | 22.2%
Cc1nc2nc(C)n(CCN3CCOCC3)c(=O)c2c(-c2cccc([N+](=O)[O-])c2)c1C(=O)CCCCCCCCCCN1CCC(c2ccccc2)(c2ccccc2)CC1 | / | ? | -77.8* | ? | 25.1µM* | 10µM* | 14.1µM* | ?
COc1ccc(-c2csc(NC(=O)CSc3ncn[nH]3)n2)cc1OC | -19.8% | -16.0% | -32.8 | -22.1% | ? | -24.1% | / | /
COCCn1c(SCC(=O)c2c(-c3ccccc3)n(C)c3ccccc23)nnc1-c1ccncc1 | 5.4% | i | -35.7 | ? | -8.7% | 19.6% | / | /
Cc1sc(NC(=O)Cc2ccc3c(c2)OCO3)nc1-c1ccc2c(c1)CCN2C(=O)c1cccc(F)c1 | -0.9% | i | ? | 3.98µM* | ? | -15.5% | 3.53µM* | ?
CCOc1cccc2sc(NC(=O)c3ccc(S(=O)(=O)N4CCCCC4)cc3)nc12 | / | -6.7% | -8.1 | / | ? | -9.7% | / | /
Cc1cc2nccc(C)c2cc1C | / | -7.3% | / | / | / | -14.3% | / | /
COc1ccc(-n2cc(-c3ccc(C)cc3)[n+]3c2SCC3)cc1 | -1.8% | i | -102.4* | ? | 11.2µM* | -25.5% | 12.5µM* | 12.5µM*
Cc1ccc(-c2cc(=O)c3cc(F)ccc3[nH]2)cc1 | 7.2% | i | -0.4 | -5.8% | 35.3% | -17.0% | / | /
O=C(C[C@@H]1C/C=C\C[C@@H](NC(=O)OCC2c3ccccc3-c3ccccc32)C(=O)OCCNC1=O)N[C@@H](CO)Cc1ccccc1 | / | -33.1% | -7.7 | 1.78µM* | -17.3% | -21.2% | ? | -13.0%

Source: PubChem (National Center for Advancing Translational Sciences (NCATS))
